Test systems include HOP-92 NSCLC; A549/ATCC NSCLC; RXF 393 renal; SK-MEL-5 melanoma; EKVX NSCLC; CAKI-1 renal; CCRF-CEM leukemia; OVCAR-8 ovarian; OVCAR-4 ovarian; IGROV1 ovarian; T-47D breast; MDA-MB-435 melanoma; SW-620 colon; MCF7 breast; HCT-116 colon; HCC-2998 colon; KM12 colon; SK-MEL-28 melanoma.
Assay in all cases: NCI-60 one-dose screen, 48 h (100 = growth as untreated, 0 = no growth, -100 = all killed)
Conditions in all cases: 10 µM

The values that follow come from PubChem BioAssay (NCI).

This is part of a sample that, as a whole, favours compounds with a hit. Of some 83,000 tested, about 20% had one in any assay.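 Activity criterion: percent growth below 10, measured after cells in 96-well plates were exposed to a single compound concentration for 48 hours.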 Values without a mark were called inactive. Activity calls are given as the source filed them.

Take `COc1cc(Nc2nc(O)c(/C=C3\C=Nc4ccccc43)s2)cc(OC)c1OC`: the growth was -72.3% (active) in the test on HOP-92 NSCLC; -69.4% (active) in the test on A549/ATCC NSCLC; -69.2% (active) in the test on RXF 393 renal; -34.7% (active) in the test with SK-MEL-5 melanoma; -41.8% (active) in the test with EKVX NSCLC; -69.3% (active) in the test with CAKI-1 renal. Further, the growth with CCRF-CEM leukemia was 14.9%; with OVCAR-8 ovarian, -49.8% (active); with OVCAR-4 ovarian, -63.9% (active); in the test on IGROV1 ovarian, -40.2% (active); with T-47D breast, 2.48% (active); in the test on MDA-MB-435 melanoma, -77.1% (active). Moreover, the growth in the test with SW-620 colon is -52.1% (active); in the test on MCF7 breast it was -23.7% (active); in the test with HCT-116 colon, -59.2% (active); in the test on HCC-2998 colon, -48.2% (active); in the test on KM12 colon it was -72.4% (active).

With `COc1ccc(-n2c(SCC(=O)NNS(=O)(=O)c3ccccc3)nc3ccc(Cl)cc3c2=O)cc1`, the growth with HOP-92 NSCLC was 101%; in the test on RXF 393 renal, 100%; with SK-MEL-5 melanoma, 98.9%; in the test with SK-MEL-28 melanoma it was 98.3%; in the test on EKVX NSCLC, 95.6%; in the test on CCRF-CEM leukemia it was 108%. In addition, the growth is 98.2% in the test on OVCAR-4 ovarian; 103% in the test on IGROV1 ovarian; 94.8% in the test on T-47D breast; 103% with MDA-MB-435 melanoma; 105% in the test on SW-620 colon; 83.2% in the test with MCF7 breast. For the same molecule, the growth with HCT-116 colon was 95.6%; with KM12 colon, 102%.

On to `O=C(CN1CCN(c2ncnc3c2cnn3-c2ccccc2)CC1)Nc1ccc(Cl)cc1`, for which the growth in the test with HOP-92 NSCLC is 69.8%; in the test with RXF 393 renal, 74.4%; in the test with SK-MEL-5 melanoma, 0.35% (active); in the test on EKVX NSCLC, 45%; in the test with CCRF-CEM leukemia, 51.9%; with OVCAR-8 ovarian, 56.6%. The growth with OVCAR-4 ovarian is 44.5%; in the test on IGROV1 ovarian, 48%; with T-47D breast, 26.7%; in the test with MDA-MB-435 melanoma, 47%; in the test on SW-620 colon it was 78.4%; in the test with MCF7 breast it was 27.6%. The growth in the test with HCT-116 colon was 51.8%; in the test on HCC-2998 colon, 55.8%; in the test with KM12 colon, 53.1%.

Take `COc1ccc(NCc2cn(-c3ccc(C(=O)O)cc3)nc2-c2ccc(F)cc2)cc1C(F)(F)F`: the growth is 68.3% in the test with HOP-92 NSCLC; 35.8% in the test with A549/ATCC NSCLC; 75.4% in the test on RXF 393 renal; 26.7% in the test with SK-MEL-5 melanoma; 41.6% with CCRF-CEM leukemia; 57.2% in the test with OVCAR-4 ovarian. Also, the growth with T-47D breast was 47.5%; with MDA-MB-435 melanoma, 36.8%; in the test on SW-620 colon, 60.1%; with MCF7 breast it was 30.5%; with HCT-116 colon it was 39.5%; in the test with KM12 colon, 24.1%.

For `COc1ccc2[nH]cc(-c3nc(N)nnc3-c3cn(C)c4ncc(Br)cc34)c2c1`, the growth in the test on HOP-92 NSCLC was -2.43% (active); with RXF 393 renal, -14% (active); with SK-MEL-5 melanoma it was -50.1% (active); with SK-MEL-28 melanoma, 37.5%; in the test on CCRF-CEM leukemia, 1.4% (active); with OVCAR-4 ovarian, 37.4%. For the same molecule, the growth in the test on T-47D breast is 48.5%; in the test with MDA-MB-435 melanoma, -38.8% (active); in the test with SW-620 colon, 17.8%; in the test on MCF7 breast it was 4.79% (active); with HCT-116 colon it was 1.45% (active); in the test on HCC-2998 colon, 11.8%. The growth with KM12 colon was 5.71% (active).

On to `O=C(CN1CCN(c2ncnc3c2cnn3-c2ccccc2)CC1)Nc1ccc(Br)cc1`, for which the growth with HOP-92 NSCLC is 74.6%; in the test on RXF 393 renal, 76%; in the test with SK-MEL-5 melanoma, 9.44% (active); in the test with EKVX NSCLC, 46.9%; in the test on CAKI-1 renal it was -57% (active); in the test on CCRF-CEM leukemia it was 61.6%. In addition, the growth was 56.5% in the test with OVCAR-4 ovarian; 58.1% with IGROV1 ovarian; 41.6% in the test with T-47D breast; 53.2% with MDA-MB-435 melanoma; 78.1% in the test with SW-620 colon; 36.8% with MCF7 breast. In addition, the growth was 52.5% in the test with HCT-116 colon, 78.8% in the test with HCC-2998 colon and 57.5% in the test on KM12 colon.

Regarding `COc1ccc(Cc2nn(CC(=O)N/N=C/c3ccc([N+](=O)[O-])cc3)c(=O)c3c(C)noc23)cc1`, the growth with HOP-92 NSCLC was 91.6%; with RXF 393 renal, 55.5%; in the test on SK-MEL-5 melanoma it was 92.8%; in the test with SK-MEL-28 melanoma, 80.3%; with CAKI-1 renal, 53.2%; in the test with CCRF-CEM leukemia, 69.5%. In addition, the growth in the test with OVCAR-4 ovarian is 1.77% (active); in the test on IGROV1 ovarian it was 82.9%; with T-47D breast, 73.5%; with MDA-MB-435 melanoma, 71.7%; in the test with SW-620 colon it was 60.9%; with MCF7 breast it was 55%. For the same molecule, the values for the growth with HCT-116 colon and in the test on KM12 colon were 27% and 79.7%, respectively.

On to `Cn1cc(/C=C(/SS/C(=C/c2cn(C)c3cccc(C(=O)O)c23)C(=O)O)C(=O)O)c2c(C(=O)O)cccc21`, for which the growth with A549/ATCC NSCLC was 99.6%; in the test on RXF 393 renal, 112%; with SK-MEL-5 melanoma it was 100%; in the test on SK-MEL-28 melanoma, 98.3%; in the test on EKVX NSCLC, 98.2%; with CCRF-CEM leukemia, 106%. The growth in the test with OVCAR-8 ovarian is 103%; with OVCAR-4 ovarian it was 99.6%; in the test with T-47D breast, 101%; with MDA-MB-435 melanoma, 98%; with SW-620 colon, 116%; with MCF7 breast it was 92.6%. Further, the values for the growth in the test with HCT-116 colon and in the test on KM12 colon were 118% and 103%, respectively.

Take `O=C1NC(=S)S/C1=C\c1cn(-c2ccccc2)nc1-c1ccc([N+](=O)[O-])cc1`: the growth was 3.42% (active) in the test on RXF 393 renal; -33.3% (active) in the test on SK-MEL-5 melanoma; 9.43% (active) with EKVX NSCLC; 14.5% in the test on CAKI-1 renal; 18.5% with CCRF-CEM leukemia; 18% in the test with OVCAR-8 ovarian. In addition, the growth with OVCAR-4 ovarian is 15%; with T-47D breast it was 6.73% (active); in the test with MDA-MB-435 melanoma, 6.24% (active); in the test with SW-620 colon, 21.7%; in the test on MCF7 breast it was 6.25% (active); with HCT-116 colon it was 5% (active). For the same molecule, the growth in the test with KM12 colon is 24.4%.

For `COc1ccc(C(=O)COc2ccc(NC(=O)Nc3ccc(Cl)c(C(F)(F)F)c3)cc2)cc1`, the growth with A549/ATCC NSCLC was 18.5%; with RXF 393 renal it was -52.1% (active); with SK-MEL-5 melanoma, -67.3% (active); in the test on CAKI-1 renal it was 27.2%; in the test on OVCAR-8 ovarian it was 22.5%; in the test with OVCAR-4 ovarian, 19%. The growth in the test on IGROV1 ovarian was 49.9%; in the test on T-47D breast it was 12.5%; in the test on MDA-MB-435 melanoma it was 27.3%; in the test on SW-620 colon it was 54.6%; with MCF7 breast, 17.1%; with HCT-116 colon, 25.9%. Moreover, in the test on KM12 colon, the growth is 13.6%.
